Laboratory results published in PubChem BioAssay (NCATS).
Where “and” joins values, the source holds several entries; their conditions need not be identical. Identical values can stand only once. Inconclusive results are not listed. Calls of active or inactive are those of the source. Calls come from the whole dose curve; as a rule, active = well fitted cell-killing curve with a large enough effect; inconclusive = small, poorly fitted or top-dose-only effect, or effect the other way; inactive = no such curve, though single readings can be large or run the other way.

Assay: Viability qHTS for spleen associated tyrosine kinase inhibitor (SYKi) drug resistant MV4-11 cells (AID 1963824); note: nearly all actives have a fitted effect of over 35% in size
Conditions: SYKi-resistant MV4-11 viability, CellTiter-Glo, 72 h; series mostly up to 45 µM
How it was run: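 SYK-inhibitor-resistant MV4-11 AML cells were seeded at 500 per well onto compound and cultured 72 hours (37 °C, 5% CO2). CellTiter-Glo was then added, and after 10 min at room temperature, luminescence gave viability.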
Potency is the fitted concentration of half-maximal effect.

Row | Compound | Potency
1 | CN1CCC(NC(=O)c2cc(-c3c(O)cc(O)cc3Oc3ccc([N+](=O)[O-])cc3)on2)CC1 | 0.103 µM (active)
2 | C=C1CCC2C(C)(C(=O)O)CCCC2(C)C1CCC(C)CC(=O)O (configuration not stated) | 4.53 µM (active)
3 | CC1=CC(=O)CC(C)(C)[C@@]1(O)CC[C@@H](C)O[C@@H]1O[C@H](CO)[C@@H](O)[C@H](O)[C@H]1O | inactive
4 | CC(=O)O[C@@H]1CC[C@@]2(C)C(CC[C@]3(C)C2[C@H](O)C=C2[C@H]4[C@@H](C)[C@H](C)CC[C@]4(C)CC[C@]23C)[C@@]1(C)C(=O)O (some centres not stated) | 7.09 µM (active)
5 | CC1=CC(=O)[C@@]2(C(C)C)C[C@@H]12 | 13 µM (active)
6 | COC1=CC(=O)CC(C)C12Oc1cc(OC)cc(O)c1C2=O (configuration not stated) | inactive
7 | C/C=C(\C)C(=O)O[C@H]1C=CC(=O)O[C@H]1/C=C/[C@@H](O)[C@H](C)O | 3.66 µM (active)
8 | C=C1CCC2C(C)(C(=O)O)CC(O)CC2(C)C1CC/C(C)=C/C(=O)O (configuration not stated) | inactive
9 | COc1cc(-c2nc(N[C@H](CO)Cc3ccccc3)ccc2C(=O)NCCOc2ccccc2)cc(OC)c1OC | 25.9 µM (active)
10 | N=C1N=C(N)c2cc3ccccc3cc21 | 38.6 µM (active)
11 | CC(C)(O)c1ccc2c(c1)C(=O)C[C@H]1[C@](C)(C(=O)O)CCC[C@]21C | inactive
12 | Cc1cc(Nc2ncnc3ccc(NC4=NC(C)(C)CO4)cc23)ccc1Oc1ccn2ncnc2c1 | 16.4 µM (active)
13 | Cc1cc(Nc2nc(-c3ccccc3)nc3ccccc23)n[nH]1 | 0.366 µM (active)
14 | COc1c2c(c(C)c3c1C(=O)OC3)OC1(C)CC(O)C34OC(OC)(CC(O)C3(C)C1C2)OC4(C)C (configuration not stated) | 10 µM (active)
15 | Nc1nc2ccc([N+](=O)[O-])cc2s1 | 27.3 µM (active)
16 | COC(=O)C1=CO[C@@H](O[C@@H]2O[C@H](CO)[C@@H](O)[C@H](O)[C@H]2O)/C(=C\CO)[C@@H]1CC(=O)OCCc1ccc(O)cc1 | inactive

Row | Compound | Potency
17 | O=C(O)CCc1nccc2c1[nH]c1ccccc12 | 23.1 µM (active)
18 | OCC1OC(Oc2cc(O)cc(/C=C/c3ccc(O)cc3)c2)C(O)C(O)C1O (configuration not stated) | inactive
19 | CC1(C)OC(=O)CC(O)C2(C)C1CC(=O)C1(C)C2C(O)CC2(C)C(c3ccoc3)OC(=O)C3OC321 (configuration not stated) | inactive
20 | CCOc1ccc(-c2cc(NC(=O)c3c(F)cccc3F)c(C(=O)O)s2)cc1 | inactive
21 | C[C@@H]1C[C@@H]([C@@H](O)C(C)(C)O)O[C@H]2C[C@@]3(C)C(=C12)C[C@H](O)[C@H]1[C@@]2(C)CCC(=O)C(C)(C)C2CC[C@@]13C (some centres not stated) | 1.26 µM (active)
22 | CO[C@H]1/C=C/O[C@@]2(C)Oc3c(C)c(O)c4c(O)c(c(/C=N/N5CCN(C)CC5)c(O)c4c3C2=O)NC(=O)/C(C)=C\C=C\[C@H](C)[C@H](O)[C@@H](C)[C@@H](O)[C@@H](C)[C@H](OC(C)=O)[C@@H]1C | 18.6 µM (active)
23 | O[C@@](Cc1ncc(CC2(C(F)(F)F)CC2)[nH]1)(c1ccc(-n2cccn2)cc1)C(F)(F)F | 14.6 µM (active)
24 | Cc1cc(C)c(CNC(=O)c2cc(-c3ccc(N4CCN(C)CC4)nc3)cc3c2c(C)cn3C(C)C)c(=O)[nH]1 | 14.8 µM (active) and 16.6 µM (active)
25 | CC(=O)OC1CC(O)(C(C)C)C2C(OC(=O)c3ccc(O)cc3)C=C(C)C(=O)CC12C (configuration not stated) | 11.2 µM (active)
26 | C=CC(C)(/C=C/c1ccc(O)cc1)CCC=C(C)C (configuration not stated) | 23.1 µM (active)
27 | COc1ccccc1NC(=O)Nc1ccc2ccccc2c1 | 20.6 µM (active)
28 | CC1(C)CC[C@]2(C(=O)O[C@@H]3O[C@H](CO)[C@@H](O)[C@H](O)[C@H]3O)CC[C@]3(C)C(=CCC4[C@@]5(C)C[C@@H](O)[C@H](O)[C@@](C)(CO)C5[C@H](O)C[C@]43C)C2C1 (some centres not stated) | inactive
29 | CCC[C@@H]1O[C@@H]2C[C@H]3[C@@H]4CCC5=CC(=O)C=C[C@]5(C)[C@H]4[C@@H](O)C[C@]3(C)[C@]2(C(=O)CO)O1 | 8.2 µM (active)
30 | CC(C)CC(=O)OC1OC=C(CO[C@@H]2O[C@H](CO)[C@@H](O)[C@H](O)[C@H]2O)C2CC(O)C(O)(CO)C12 (some centres not stated) | inactive
31 | C=C1CCC2C(C(C)(C)O)CCC2(C)CC(O)C(=C)CCC1O (configuration not stated) | 11.4 µM (active)
32 | COc1cc2c(cc1OC)N1C(=O)C[C@]34C=CCN5CC[C@@H]2[C@@H](CC3)[C@]514 | 8.05 µM (active)
